PAFAH1B2 inh = inhibitors of human PAFAH1B2. recombinant PAFAH1B2, FP-rhodamine activity probe, fluorescence polarization. inhibition, % at 3.39 µM. P68402. AID 492953. hit rate 1.2% among 340,000;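 active = inhibition above the mean of all tested compounds plus 3 SD, cut at about 24% in these data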
PAFAH2 FP inh = inhibitors of human PAFAH2; Q99487; hit rate 0.99% among 340,000; AID 492956; recombinant PAFAH2, FP-rhodamine activity probe, fluorescence polarization; inhibition, % at 3.39 µM;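 active = inhibition above the mean over all tested compounds plus 3 SD, cut at about 30% in these data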;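 note: inhibitors block probe labeling of enzyme so polarization drops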
PKA-R2B act = activates the human PKA-R2B holoenzyme complex. activation, % at 11.4 µM. PKA-R2B holoenzyme dissociation, Cy5-IP20 fluorescence polarization; R2B truncated from residue 108, S112A mutant; 0% DMSO only, 100% 113 µM cGMP. hit rate 0.079% among 340,000. P22694+P31323;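 active = activation above a cutoff set at the mean over all compounds plus 3 SD, cut at about 18% in these data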;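 note: higher means more holoenzyme dissociation and a rise in polarization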
pPAFAH FP inh = inhibitors of human plasma PAF acetylhydrolase (pPAFAH); recombinant pPAFAH, FP-rhodamine probe fluorescence polarization; inhibition, % at 3.39 µM; hit rate 1.5% among 330,000; AID 463082;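 active = inhibition above the mean inhibition across the screen plus 3 SD, cut at about 25% in these data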;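 note: inhibitors block binding of the rhodamine activity-based probe so polarization drops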
Target sequence (Q13093 whole entry, looked up): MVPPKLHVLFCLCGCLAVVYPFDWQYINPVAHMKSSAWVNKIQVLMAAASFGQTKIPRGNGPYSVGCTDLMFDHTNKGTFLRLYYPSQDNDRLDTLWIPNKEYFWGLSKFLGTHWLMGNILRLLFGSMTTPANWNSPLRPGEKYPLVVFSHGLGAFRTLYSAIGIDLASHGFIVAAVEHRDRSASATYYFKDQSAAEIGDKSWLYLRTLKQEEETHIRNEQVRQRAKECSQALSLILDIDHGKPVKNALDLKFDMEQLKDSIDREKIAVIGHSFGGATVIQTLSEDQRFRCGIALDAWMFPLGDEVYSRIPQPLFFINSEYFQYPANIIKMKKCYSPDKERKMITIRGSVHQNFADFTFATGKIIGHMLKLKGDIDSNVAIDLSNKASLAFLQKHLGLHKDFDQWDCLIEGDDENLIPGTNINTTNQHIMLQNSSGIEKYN
PAFAH1B3 FP inh = inhibitors of human PAFAH1B3. hit rate 0.28% among 340,000. inhibition, % at 3.39 µM. Q15102. recombinant PAFAH1B3, FP-rhodamine probe, fluorescence polarization;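 active = inhibition above the screen-wide average of all tested compounds plus 3 SD, cut at about 25% in these data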
PKA-R1A activ = activates the PKA-R1A holoenzyme complex. P00514+P68181. PKA-R1A dissociation, Cy5-IP20 fluorescence polarization; scaled: DMSO 0%, 113 µM cGMP 100%. activation, % at 11.4 µM. hit rate 0.083% among 340,000;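 active = percent activation above the mean of all tested compounds plus 3 SD, cut at about 19% in these data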;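 note: higher means more PKAc released from R1A so a rise in polarization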
Numbers stand for hits. An excerpt weighted towards active compounds, which were near 2.6% of everything screened.

Screening O=C(O)c1cc2cc(Cl)cc(Cl)c2oc1=O returned PAFAH1B2 inh inactive, PAFAH2 FP inh inactive, PKA-R2B act inactive, pPAFAH FP inh 27, PAFAH1B3 FP inh inactive and PKA-R1A activ inactive.
`COc1ccc(CCN(C)Cc2ccc(C(=O)Nc3ccccc3)cc2)cc1OC` gave PAFAH1B2 inh inactive, PAFAH2 FP inh inactive, PKA-R2B act inactive, pPAFAH FP inh inactive, PAFAH1B3 FP inh inactive and PKA-R1A activ inactive.
For Cc1sc(N(C(=O)CCc2ccccc2)c2ccc(C(=O)O)cc2)nc1-c1ccccc1 the results were PAFAH1B2 inh 34.3, PAFAH2 FP inh inactive, PKA-R2B act inactive, pPAFAH FP inh 25.3, PAFAH1B3 FP inh inactive and PKA-R1A activ inactive.
`COCCn1c(SCC(=O)c2c(N)n(C3CC3)c(=O)[nH]c2=O)nnc1-c1ccc(Cl)cc1` gave PAFAH1B2 inh inactive, PAFAH2 FP inh inactive, PKA-R2B act inactive, pPAFAH FP inh inactive, PAFAH1B3 FP inh inactive and PKA-R1A activ inactive.
Cc1ccc(-n2ncc3c2CCCC3NC(=O)CCCN2CCCC2=O)cc1C (stereo not drawn) was read as PAFAH1B2 inh inactive, PAFAH2 FP inh inactive, PKA-R2B act inactive, pPAFAH FP inh inactive, PAFAH1B3 FP inh inactive and PKA-R1A activ inactive.
`COCCN(C(=O)COC(=O)CCCOc1ccccc1)c1c(N)n(Cc2ccccc2)c(=O)[nH]c1=O` gave PAFAH1B2 inh inactive, PAFAH2 FP inh inactive, PKA-R2B act inactive, pPAFAH FP inh inactive, PAFAH1B3 FP inh inactive and PKA-R1A activ inactive.
Cc1cc(C)c2c(-n3cccc3)c(C(=O)NNS(=O)(=O)c3ccc(Cl)cc3)sc2n1 was read as PAFAH1B2 inh 36.9, PAFAH2 FP inh inactive, PKA-R2B act inactive, pPAFAH FP inh inactive, PAFAH1B3 FP inh inactive and PKA-R1A activ inactive.
`N#CC1=C(N)Oc2cc(N)ccc2C1c1ccc(F)cc1F` (stereo not drawn) gave PAFAH1B2 inh inactive, PAFAH2 FP inh inactive, PKA-R2B act inactive, pPAFAH FP inh 27, PAFAH1B3 FP inh inactive and PKA-R1A activ inactive.
`COc1ccc(C)cc1NC(=O)C1CCCCN1S(=O)(=O)c1ccccc1` (stereo not drawn) gave PAFAH1B2 inh inactive, PAFAH2 FP inh inactive, PKA-R2B act inactive, pPAFAH FP inh inactive, PAFAH1B3 FP inh inactive and PKA-R1A activ inactive.
For Cc1cccc(C(C(=O)NC2CCCC2)N(C(=O)c2csnn2)C2CC2)c1 (stereo not drawn) the results were PAFAH1B2 inh inactive, PAFAH2 FP inh inactive, PKA-R2B act inactive, pPAFAH FP inh inactive, PAFAH1B3 FP inh inactive and PKA-R1A activ inactive.
Screening Cc1csc(NC(=O)c2cc(-c3ccco3)nc3ccccc23)n1 returned PAFAH1B2 inh inactive, PAFAH2 FP inh inactive, PKA-R2B act inactive, pPAFAH FP inh 25, PAFAH1B3 FP inh inactive and PKA-R1A activ inactive.
For COc1ccc(NS(=O)(=O)c2cccc(C(=O)NN=Cc3ccc(OC)c(O)c3)c2)cc1 the results were PAFAH1B2 inh inactive, PAFAH2 FP inh inactive, PKA-R2B act inactive, pPAFAH FP inh 32.0, PAFAH1B3 FP inh inactive and PKA-R1A activ inactive.
Screening COC(=O)c1ccc(N2NC(=O)/C(=C/c3ccc(-c4ccc(Cl)c(C(=O)O)c4)o3)C2=O)cc1 returned PAFAH1B2 inh inactive, PAFAH2 FP inh inactive, PKA-R2B act inactive, PAFAH1B3 FP inh inactive and PKA-R1A activ inactive.
For Cc1ccccc1Cc1c(C)nc2c(C(=O)NCc3ccco3)cnn2c1C the results were PAFAH1B2 inh inactive, PAFAH2 FP inh inactive, PKA-R2B act inactive, pPAFAH FP inh 27.1, PAFAH1B3 FP inh inactive and PKA-R1A activ inactive.
Screening CC(=O)N1CCN(c2ccc(NCc3cccs3)cc2)CC1 returned PAFAH1B2 inh inactive, PAFAH2 FP inh inactive, PKA-R2B act inactive, pPAFAH FP inh inactive, PAFAH1B3 FP inh inactive and PKA-R1A activ inactive.
Screening O=Cc1cn(CCOc2ccccc2F)c2ccccc12 returned PAFAH1B2 inh inactive, PAFAH2 FP inh inactive, PKA-R2B act inactive, PAFAH1B3 FP inh inactive and PKA-R1A activ inactive.
Screening CN(C)c1ccc(C=O)c(Oc2ccccc2)c1 returned PKA-R2B act inactive and PKA-R1A activ inactive.

Screens: PubChem, The Scripps Research Institute Molecular Screening Center
